Shown are actives, neighbours in structure and some others; about 2.8% of the full set was active somewhere.
KLK7 zymogen act – activators of human kallikrein-7 zymogen; purified proKLK7, EDANS-DABCYL substrate fluorescence; 100% is mature enzyme control, 0% vehicle; 0.9% of 370,000 active; activation, % at 7 µM; P49862;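 active = activation above the mean of all tested compounds plus 3 SD, computed per campaign excluding outliers beyond control limits, cut at about 13% in these data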
PP5 primary – blocks human protein phosphatase 5 activity; 0.18% of 320,000 active; purified PP5c, OMFP substrate fluorescence; P53041; inhibition, % at 6.7 µM; AID 1987;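 active = inhibition above the campaign's mean inhibition across all tested compounds plus 3 SD, cut at about 9.5% in these data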;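 also: 0% = DMSO only and 100% = 100 µM cantharidin control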
NR1D1 modulator – Rev-erb alpha (human) modulation; Rev-erbα–FITC-DNA binding, fluorescence polarization, 90 min; activity, % at 10 µM; 0.79% of 370,000 active; AID 1259318;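 active = activity above about 14%, limit read from the data; passing the limit was not always enough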;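 also: 0% = DMSO wells with 35 nM protein and 100% = DMSO wells with 750 nM protein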
JMJD2C inh – blocks human GASC-1 demethylase activity; Q9H3R0; GST-JMJD2C(1-420) H3K9me3 demethylation, DELFIA europium; inhibition, % at 2.35 µM; 0.069% of 330,000 active;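 active = more than half of a compound's replicate wells show inhibition beyond 50%, single wells judged on their own value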;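 also: signal counts dimethyl H3K9 product captured on neutravidin plate; 0% = median of DMSO wells and 100% = 0.3 times that DMSO median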
Target sequence (Q9H3R0 1-420 limits assumed): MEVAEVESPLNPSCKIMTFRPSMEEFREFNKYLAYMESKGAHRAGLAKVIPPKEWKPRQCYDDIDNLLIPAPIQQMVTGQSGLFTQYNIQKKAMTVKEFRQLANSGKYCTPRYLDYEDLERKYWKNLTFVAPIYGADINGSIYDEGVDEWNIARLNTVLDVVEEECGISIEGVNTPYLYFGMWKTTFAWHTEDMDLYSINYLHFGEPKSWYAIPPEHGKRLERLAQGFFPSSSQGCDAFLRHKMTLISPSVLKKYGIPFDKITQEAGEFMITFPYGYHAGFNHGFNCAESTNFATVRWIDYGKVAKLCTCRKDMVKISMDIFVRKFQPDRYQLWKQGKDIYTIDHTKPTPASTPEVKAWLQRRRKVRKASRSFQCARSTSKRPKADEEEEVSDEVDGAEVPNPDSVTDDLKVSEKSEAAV
PG9 binder – binds the HIV-1 gp120 antibody PG9; AID 624416; TR-FRET gp120-PG9 antibody binding; 0.43% of 360,000 active; inhibition, % at 6.7 µM; in the data active = inhibition above about 8.5%
PP1 counter – PP1-alpha (human) inhibition in PP5 counter-screen; purified PP1alpha, OMFP fluorescence; AID 2235; inhibition, % at 6.7 µM; P62136; 0.9% of 320,000 active;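 active = inhibition above the mean inhibition of all tested compounds plus 3 SD, computed separately for each screening campaign, cut at about 15% in these data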
PP1 confirm – confirmation of human PP1 phosphatase inhibitors | shares compounds with PP1 counter | purified PP1alpha, OMFP substrate fluorescence | inhibition, % at 6.7 µM | 52% of 1,900 active | AID 2358;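 active = mean PP1 inhibition above a set limit taken from the earlier primary screen, cut at about 15% in these data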
PP5 inh counter – PP5 phosphatase inhibition, counter-screen for PP1 inhibitors. 4% of 1,900 active. purified PP5c, OMFP fluorescence. shares compounds with PP1 counter. inhibition, % at 6.7 µM;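 active = mean PP5 inhibition over triplicate wells above about 9.5% taken from the earlier PP1 screen, limit read from the data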
Numbers without * were called inactive; x = no result shown.

SMILES	KLK7 zymogen act	PP5 primary	NR1D1 modulator	JMJD2C inh	PG9 binder	PP1 counter	PP1 confirm	PP5 inh counter
S=c1[nH]nc(-c2n[nH]c3c2CCC3)n1N=Cc1ccc(Br)s1	0.5	x	-5.9	x	x	x	x	x
COc1ccccc1N(O)C1CC(=O)N(c2ccc(F)cc2)C1=O (stereo not drawn)	6.3	-1.0	-5.8	32.8	0.2	-0.2	x	x
COC[C@@H](O)[C@H]1OCc2cccc(OC)c2[C@@H]1/C=C/c1ccccc1	0.3	x	5.0	x	x	x	x	x
COC(=O)C1=C(C)N(CC(C)C)C(=S)NC1c1ccc(Cl)cc1 (stereo not drawn)	-0.2	x	2.7	x	-0.4	x	x	x
O=C(N[C@@H](Cc1cccnc1)C(=O)N1CCC[C@H]1C(=O)NC1CCCC1)c1ccccc1	0.2	x	0.9	x	0.1	x	x	x
Oc1cccc2ccc(/C=C/c3cccs3)nc12	0.2	1.9	-0.8	2.2	-3.9	24.2*	18.7*	-1.1
C#CCOCCOCCOCCNc1nc(N2CCN(C(=O)CCCCCCCCCCNC(=O)Cn3cc(C[C@@H](C)O)nn3)CC2)nc(N2CCN(C(=O)CCCCCCCCCCNC(=O)[C@H](CCCCN)n3cc(C[C@@H](C)CC)nn3)CC2)n1	x	4.8	x	-20.2	x	37.6*	30.6*	1.1
O=C(OCC#CCSc1nnc(-c2cccc3ccccc23)o1)c1ccsc1	x	x	-0.4	x	x	x	x	x
CCOC(=O)Cn1cc(CN2C(C(=O)OC)CN(C3CCCC3)CCS2(=O)=O)nn1 (stereo not drawn)	-0.7	x	6.6	x	x	x	x	x
COC(=O)C[C@H]1CC[C@@H]2[C@H](COc3ccc(NC(=O)NCc4ccccc4)cc3C(=O)N2C)O1	-0.2	x	8.8	x	x	x	x	x
Clc1cccc(Cl)c1CNc1ccc(N2CCCC2)cc1	-2.3	2.8	-3.0	3.0	0.2	18.7*	0.8	1.5
COc1ccc(Oc2coc3c(CN(C)C)c(O)ccc3c2=O)cc1	6.7	-0.9	-6.5	10.6	0.4	-4.6	x	x
Cc1ccc(C2CC(c3cccs3)=NN2C(=O)CSc2nc(=O)n3ccc(C)cc3n2)cc1 (stereo not drawn)	-1.2	-1.9	-6.6	3.0	-5.2	22.4*	15.8*	2.0
C#CCOCCOCCOCCNc1nc(N2CCN(C(=O)CCCCCCCCCCNC(=O)[C@H]([C@@H](C)CC)n3cc(CCCCCN)nn3)CC2)nc(N2CCN(C(=O)CCCCCCCCCCNC(=O)[C@@H]([C@H](C)O)n3cc(C)nn3)CC2)n1	x	3.7	x	3.3	x	53.9*	40.8*	0.0
COC(=O)C1CCN(C2CN(Cc3cn(Cc4ccc(C(F)(F)F)cc4)nn3)S(=O)(=O)C2)CC1 (stereo not drawn)	-0.4	x	3.6	x	-0.4	x	x	x
Cc1c(NC(=O)C(C)C)cccc1-c1nc2ncccc2o1	-0.2	-0.5	0.2	4.0	-1.0	-4.4	x	x
Cc1cccc(OC(=O)Nc2ccc(C(=O)O)c(O)c2)c1	-0.1	x	-3.9	x	-0.3	x	x	x
CCc1nnc(NC(=O)c2ccc(S(=O)(=O)N(C)Cc3ccccc3)cc2)o1	-0.1	2.5	4.2	1.0	-2.7	36.8*	34.1*	3.7
CC1=NN(c2ccc(C(=O)O)cc2)C(=O)/C1=C\c1ccc(OC(=O)c2cccs2)cc1	-0.2	1.7	-4.1	-21.8	-2.4	29.2*	17.6*	-1.5
COc1ccc(-c2nnc(NC(=O)c3ccc(S(=O)(=O)N4CCCc5ccccc54)cc3)o2)cc1	x	0.4	x	-22.8	x	29.4*	39.5*	3.9
O=C(CSc1nnc(-c2cccnc2)n1-c1ccc(Cl)cc1)Nc1ccccc1-c1ccccc1	0.7	x	-2.5	x	x	x	x	x
COc1cc2c(cc1OC)-c1cc(NCc3ccccn3)nc(=O)n1CC2	-0.2	6.8	-1.7	-19.4	-1.5	20.4*	20.8*	0.3
CCN(CC)CCOC(=O)c1ccc(N/C=C(/C#N)c2nc(-c3ccc4c(c3)OCO4)cs2)cc1	-0.8	0.1	-10.8	-4.8	-0.9	64.6*	38.7*	0.4
CC(C)(C)N(NC(=O)Nc1cccc(F)c1)C(=O)c1ccccc1Cl	0.1	x	4.5	x	x	x	x	x
O=C(CN1CCN(Cc2ccccc2Cl)CC1)N/N=C\c1ccccc1F	0.3	x	-0.3	x	x	x	x	x
CC(C)CN(CC(C)C)C(=O)CSc1nc2cccnc2n1C	-0.3	x	-1.6	x	x	x	x	x
Cc1cc(N2C(=O)C(O)=C(C(=O)c3cccs3)C2c2ccccc2)no1 (stereo not drawn)	0.4	0.3	6.9	-2.0	8.0	-1.3	x	x
